Reference: PubChem BioAssay (EPA / NIEHS)
Values joined by “and” are separate entries in the source; they are usually repeats but may differ in a detail not shown here. Equal entries are not always repeated. Active and inactive are the calls of the source. How the source made its calls: active means hit-call score of the fitted dose curve at least 0.9, where 1 is the maximum; inactive means score below 0.9.

Assays:
Details in all cases: mRNA level, 48 h; actives raise or lower the signal
[1] = read-out: Alpha-fetoprotein (AFP) gene, AFP (gene 174); experiment: LTEA_HepaRG_AFP: Life Technologies and Expression Analysis (LTEA) Assay for Alpha-fetoprotein (AFP) gene using HepaRG (AID 2283472)
Method in brief: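 Human HepaRG cells plated 48 h, then switched to serum-free induction medium and exposed in duplicate for 48 h to 8-point half-log series from 100 uM in 0.5% DMSO. AFP mRNA by qRT-PCR, normalized to ACTB, GAPDH, POLR2A; bidirectional fit versus DMSO.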

BCL2L11 (gene 10018) = experiment: LTEA_HepaRG_BCL2L11: Life Technologies and Expression Analysis (LTEA) Assay for Bcl-2 (BCL2L11) gene using HepaRG (AID 2283473)
Method in brief: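 Human hepatic HepaRG cultures are treated 48 h with test chemicals (maximum 100 uM, 0.5% DMSO vehicle). Expression of BCL2L11 is measured by qRT-PCR against ACTB, GAPDH and POLR2A, with activity in either direction scored relative to vehicle.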

[2] = read-out: Apolipoprotein A-V (APOA5) gene, APOA5 (gene 116519); experiment: LTEA_HepaRG_APOA5: Life Technologies and Expression Analysis (LTEA) Assay for Apolipoprotein A-V (APOA5) gene using HepaRG (AID 2283474)
Method in brief: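 Concentration-response of APOA5 expression in HepaRG: eight half-log doses to 100 uM, 48 h, qRT-PCR normalized to ACTB/GAPDH/POLR2A, bidirectional fitting with 0.5% DMSO as baseline.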

[3] = read-out: Bcl-2 (BID) gene, BID (gene 637); experiment: LTEA_HepaRG_BID: Life Technologies and Expression Analysis (LTEA) Assay for Bcl-2 (BID) gene using HepaRG (AID 2283476)
Method in brief: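 Differentiated HepaRG cells in serum-free induction medium were exposed in duplicate for 48 h to eight half-log concentrations up to 100 uM in 0.5% DMSO. BID mRNA was quantified by qRT-PCR, normalized to ACTB, GAPDH and POLR2A.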

Caspase-3 (Homo sapiens) = Caspase-3 (Homo sapiens) (UniProt P42574); experiment: LTEA_HepaRG_CASP3: Life Technologies and Expression Analysis (LTEA) Assay for cysteine-aspartic acid protease (CASP3) using HepaRG (AID 2283477)
Method in brief: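 Transcript-level assay: CASP3 mRNA in human HepaRG after 48 h treatment, eight half-log concentrations from 100 uM in 0.5% DMSO, quantified by qRT-PCR.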

[4] = read-out: Cytochrome P450 (CYP24A1), CYP24A1 (gene 1591); experiment: LTEA_HepaRG_CYP24A1: Life Technologies and Expression Analysis (LTEA) Assay for Cytochrome P450 (CYP24A1) using HepaRG (AID 2283478)
Method in brief: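 Gene expression of CYP24A1 by TaqMan qRT-PCR in HepaRG after 48 h treatment, highest concentration 100 uM; activity fitted in both directions relative to DMSO vehicle.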

[5] = read-out: Cytochrome P450 (CYP1A2), CYP1A2 (gene 1544); experiment: LTEA_HepaRG_CYP1A2: Life Technologies and Expression Analysis (LTEA) Assay for Cytochrome P450 (CYP1A2) using HepaRG (AID 2283479);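 on AC50: TaqMan qRT-PCR transcript level normalized to ACTB GAPDH and POLR2A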
Method in brief: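 In duplicate wells, HepaRG cultures maintained in 0.5% DMSO were treated 48 h across an 8-point, half-log series topping at 100 uM; phenobarbital (1 mM) served as induction control. Expression was read by qRT-PCR.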

[6] = read-out: cysteine-aspartic acid protease (CASP8), CASP8 (gene 841); experiment: LTEA_HepaRG_CASP8: Life Technologies and Expression Analysis (LTEA) Assay for cysteine-aspartic acid protease (CASP8) using HepaRG (AID 2283480)
Method in brief: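 Differentiated human HepaRG cells, plated 48 h then switched to serum-free induction medium, were exposed in duplicate for 48 h to 8 half-log concentrations up to 100 uM in 0.5% DMSO. CASP8 mRNA was quantified by qRT-PCR, normalized to ACTB/GAPDH/POLR2A.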

[7] = read-out: Cytochrome P450 (CYP2B6), CYP2B6 (gene 1555); experiment: LTEA_HepaRG_CYP2B6: Life Technologies and Expression Analysis (LTEA) Assay for Cytochrome P450 (CYP2B6) using HepaRG (AID 2283481)
Method in brief: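 Human HepaRG, 48 h dosing, 0.5% DMSO vehicle, top dose 100 uM. CYP2B6 transcript by qRT-PCR, housekeeping-normalized, bidirectional curve fit.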

[8] = read-out: Cytochrome P450 2C19 (Homo sapiens) (UniProt P33261); experiment: LTEA_HepaRG_CYP2C19: Life Technologies and Expression Analysis (LTEA) Assay for CYP2C19 using HepaRG (AID 2283482)
Method in brief: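 Endpoint: CYP2C19 mRNA change, bidirectional fit vs 0.5% DMSO. Cells: HepaRG, 48 h exposure, eight-point series topping at 100 uM. Quantitation: qRT-PCR normalized to ACTB, GAPDH, POLR2A.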

Sequence of Cytochrome P450 2C19 (Homo sapiens) (P33261 whole entry, looked up): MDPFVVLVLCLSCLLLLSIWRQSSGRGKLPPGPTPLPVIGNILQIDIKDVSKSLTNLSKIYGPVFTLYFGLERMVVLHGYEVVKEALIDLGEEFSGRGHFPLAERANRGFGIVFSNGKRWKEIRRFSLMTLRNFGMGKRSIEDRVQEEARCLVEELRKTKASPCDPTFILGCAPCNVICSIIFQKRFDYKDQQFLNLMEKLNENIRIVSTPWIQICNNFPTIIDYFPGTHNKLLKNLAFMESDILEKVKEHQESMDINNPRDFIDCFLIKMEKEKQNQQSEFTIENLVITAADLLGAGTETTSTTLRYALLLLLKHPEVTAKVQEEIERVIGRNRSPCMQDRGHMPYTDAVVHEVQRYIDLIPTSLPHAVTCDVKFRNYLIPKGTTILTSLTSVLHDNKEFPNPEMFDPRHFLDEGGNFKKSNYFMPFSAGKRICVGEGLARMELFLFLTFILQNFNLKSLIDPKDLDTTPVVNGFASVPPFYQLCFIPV
Sequence of Caspase-3 (Homo sapiens) (P42574 whole entry, looked up): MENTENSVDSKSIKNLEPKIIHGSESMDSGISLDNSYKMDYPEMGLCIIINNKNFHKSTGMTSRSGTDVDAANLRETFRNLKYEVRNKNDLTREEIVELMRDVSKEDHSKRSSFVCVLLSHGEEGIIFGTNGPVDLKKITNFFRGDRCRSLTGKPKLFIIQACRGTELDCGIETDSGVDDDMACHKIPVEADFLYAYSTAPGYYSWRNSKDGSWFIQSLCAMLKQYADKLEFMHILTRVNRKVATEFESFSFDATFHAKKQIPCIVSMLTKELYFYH

SMILES	outcome [1]	outcome (BCL2L11 (gene 10018))	outcome [2]	outcome [3]	outcome (Caspase-3 (Homo sapiens))	outcome [4]	outcome [5]	outcome [6]	outcome [7]	outcome [8]	AC50 [1]	AC50 [5]	AC50 [7]	AC50 [2]	AC50 [3]	AC50 (Caspase-3 (Homo sapiens))	AC50 [6]	AC50 (BCL2L11 (gene 10018))	AC50 [8]
CCCCCCCCc1ccc(O)cc1	inactive	inactive	inactive	inactive	inactive	inactive	inactive	inactive	inactive	inactive									
NC(=O)O	inactive	inactive	inactive	inactive	inactive	inactive	inactive	inactive	inactive	inactive									
Cn1sc(Cl)cc1=O	inactive	inactive	inactive	inactive	inactive	inactive	inactive	inactive	inactive	inactive									
COc1cc(-c2ccc(N)c(OC)c2)ccc1N		inactive	inactive	inactive	inactive	inactive		inactive		inactive	50 µM (active)	23.6 µM (active) and 25.8 µM (active)	3.49 µM (active) and 4.26 µM (active)						
C[C@@H]1C[C@@H]([C@H](O)CC2CC(=O)NC(=O)C2)C(=O)[C@@H](C)C1		inactive									15.5 µM (active)			26 µM (active)	50 µM (active)	12.3 µM (active)	79.9 µM (active)		
O=C(Nc1ccc2[nH]ccc2c1)c1cc2cc(F)ccc2n1Cc1cccc(F)c1				inactive	inactive	inactive		inactive			25.2 µM (active)	12.5 µM (active)	35.1 µM (active)	56.2 µM (active)				12.4 µM (active)	73.6 µM (active)
C[C@]12CCC(=O)C[C@@H]1CC[C@@H]1[C@@H]2CC[C@]2(C)[C@@H](O)CC[C@@H]12	inactive	inactive	inactive	inactive	inactive	inactive		inactive	inactive			65.1 µM (active)							23.6 µM (active)
CCC(C)(C)c1ccc(O)c(C(C)(C)CC)c1	inactive	inactive	inactive	inactive	inactive	inactive		inactive	inactive	inactive		80.4 µM (active)							
CCN1CCC2(CC1)COc1cc3c(cc12)N(C(=O)c1ccc(-c2ccc(-c4nnc(C)o4)cc2C)cc1)CC3	inactive	inactive		inactive	inactive	inactive	inactive						28.3 µM (active)	24.6 µM (active)			21.8 µM (active)		21.9 µM (active)
CCOP(=S)(OCC)Oc1nc(Cl)c(Cl)cc1Cl	inactive	inactive	inactive	inactive	inactive	inactive		inactive				50 µM (active)	11.4 µM (active)						23.8 µM (active)
O=C(O)C(F)(F)C(F)(F)C(F)(F)C(F)(F)C(F)(F)C(F)(F)F	inactive	inactive	inactive	inactive	inactive	inactive	inactive	inactive					24.9 µM (active)						0.576 µM (active)
Oc1cccc2cccnc12	inactive	inactive	inactive	inactive	inactive	inactive		inactive	inactive	inactive		7.72 µM (active)							
CC(=O)[O][Hg][c]1ccccc1				inactive		inactive					5 µM (active)	5 µM (active)	6.12 µM (active)	4.21 µM (active)		23.1 µM (active)	26.6 µM (active)	11.9 µM (active)	5 µM (active)
ClCC(Cl)CCl	inactive	inactive			inactive	inactive	inactive	inactive		inactive			17.7 µM (active)	77.6 µM (active)	84.3 µM (active)				
C=CC(=O)OCCCCCC(C)C	inactive	inactive		inactive	inactive	inactive		inactive	inactive	inactive		50 µM (active)		0.483 µM (active)					
CC(C)(OO)c1ccccc1	inactive	inactive	inactive	inactive	inactive	inactive		inactive		inactive		50 µM (active)	22.9 µM (active)						

SMILES	outcome [1]	outcome (BCL2L11 (gene 10018))	outcome [2]	outcome [3]	outcome (Caspase-3 (Homo sapiens))	outcome [4]	outcome [5]	outcome [6]	outcome [7]	outcome [8]	AC50 [1]	AC50 [5]	AC50 [7]	AC50 [2]	AC50 [3]	AC50 (Caspase-3 (Homo sapiens))	AC50 [6]	AC50 (BCL2L11 (gene 10018))	AC50 [8]
O=[N+]([O-])c1ccc(O)c([N+](=O)[O-])c1						inactive					24.2 µM (active)	17.2 µM (active)	16 µM (active)	25.3 µM (active)	12.9 µM (active)	7 µM (active)	22.3 µM (active)	13.1 µM (active)	19.5 µM (active)
CC(C)(c1ccccc1)c1ccc(O)c(C(C)(C)c2ccccc2)c1		inactive		inactive	inactive	inactive	inactive	inactive			68.7 µM (active)		11.9 µM (active)	50 µM (active)					83.2 µM (active)
CC(C)(C)CC(C)(C)c1ccc(O)cc1	inactive	inactive			inactive	inactive	inactive	inactive		inactive			3.33 µM (active)	50 µM (active)	82.8 µM (active)				
ClC1(Cl)C2(Cl)C3(Cl)C4(Cl)C(Cl)(Cl)C5(Cl)C3(Cl)C1(Cl)C5(Cl)C24Cl (centres undefined)	inactive	inactive	inactive	inactive	inactive	inactive		inactive				15.8 µM (active)	0.73 µM (active)						3.41 µM (active)
CN(C)N=O	inactive	inactive	inactive	inactive	inactive	inactive	inactive	inactive	inactive	inactive									
Cc1ccccc1N	inactive	inactive	inactive	inactive	inactive	inactive	inactive	inactive	inactive	inactive									
O=C1C2(Cl)C3(Cl)C4(Cl)C(Cl)(Cl)C5(Cl)C3(Cl)C1(Cl)C5(Cl)C24Cl (centres undefined)		inactive	inactive	inactive		inactive		inactive			24.1 µM (active)	8.79 µM (active)	93.5 µM (active)			92.3 µM (active)			26.4 µM (active)
O=C(O)C(F)(F)C(F)(F)C(F)(F)C(F)(F)C(F)(F)C(F)(F)C(F)(F)C(F)(F)C(F)(F)C(F)(F)F	inactive		inactive	inactive	inactive	inactive		inactive		inactive		41.6 µM (active)	47.8 µM (active)					47.8 µM (active)	
C=C(C)C(=O)[O][Sn]([CH2]CCC)([CH2]CCC)[CH2]CCC						inactive		inactive			2.17 µM (active)	0.471 µM (active)	2.33 µM (active)	2.92 µM (active)	1.58 µM (active)	5 µM (active)		88.3 µM (active)	2.64 µM (active)
O=C(O)C(Cl)(Cl)Cl	inactive	inactive	inactive	inactive	inactive	inactive	inactive	inactive	inactive	inactive									
CCC(=O)C(CC(C)N(C)C)(c1ccccc1)c1ccccc1 (centres undefined)		inactive	inactive	inactive	inactive	inactive		inactive			36.2 µM (active)	36.2 µM (active)	2.41 µM (active)						10.1 µM (active)
CCOP(=S)(OCC)SCSP(=S)(OCC)OCC			inactive	inactive				inactive			50 µM (active)	50 µM (active)	13 µM (active)			0.095 µM (active)		0.228 µM (active)	26.1 µM (active)
O=c1[nH]c(=O)[nH]c(=O)[nH]1	inactive	inactive	inactive	inactive	inactive	inactive	inactive	inactive	inactive	inactive									
CC(C)(C)c1cc(O)ccc1O	inactive	inactive	inactive	inactive	inactive	inactive	inactive	inactive	inactive	inactive									
CC12CC1(C)C(=O)N(c1cc(Cl)cc(Cl)c1)C2=O (centres undefined)		inactive	inactive	inactive		inactive		inactive			25.8 µM (active)	3.26 µM (active)	4.53 µM (active)						8.3 µM (active)
